PubChem BioAssay (NCATS)
Several values for one entry are separate records, joined by “and”; a condition that tells them apart may be missing. Equal entries are not always repeated. Peptide text beside a SMILES is read from it.

Assay: qHTS profiling for inhibitors of Plasmodium falciparum (HB3) proliferation (AID 743324);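 note: 100% = DMSO vehicle wells and 0% = artemisinin-treated control wells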
Details: Plasmodium falciparum HB3 blood-stage proliferation; at 28.7 µM (top of the series) unless noted
Procedure, shortened: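 P. falciparum HB3 grown in erythrocytes (0.3% parasitemia, 2.5% hematocrit final) with compound for 72 h at 37 C, 5% CO2. Parasite DNA detected by SYBR Green after saponin/triton lysis overnight; normalized to 0.29 uM artemisinin and DMSO.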

SMILES	remaining proliferation (% of control), lower = more inhibition
Cc1cccc(-c2[nH]ncc2-c2ccc3ncccc3n2)n1	89.3% [at 57.5 µM]
Nc1cccc2c1CN(C1CCC(=O)NC1=O)C2=O (stereo unspecified)	96.8% [at 57.5 µM] and 102% [at 57.5 µM]
Cc1cccc(C)c1OCC(=O)N[C@@H](Cc1ccccc1)[C@@H](O)C[C@H](Cc1ccccc1)NC(=O)[C@H](C(C)C)N1CCCNC1=O	0.361%
CCOC(=O)C1=C(O)C(=O)N(Cc2ccccc2)C1	67.7%
COc1cc(Nc2c(C#N)cnc3cc(OCCCN4CCN(C)CC4)c(OC)cc23)c(Cl)cc1Cl	1.13%
CC(C)C[C@H](NC(=O)[C@H](Cc1ccccc1)NC(=O)c1cnccn1)B(O)O	-0.165%
CN(C)c1ccc2nc3ccc(=[N+](C)C)cc-3sc2c1	14.3% [at 57.5 µM]
CCc1nc(N)nc(N)c1-c1ccc(Cl)cc1	3.84%
CCN(CCO)CCCC(C)Nc1ccnc2cc(Cl)ccc12 (stereo unspecified)	1.3% and -0.152%

Assay: qHTS profiling of the MIPE4 collection as inhibitors of Plasmodium falciparum (3D7) proliferation (AID 743344);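 note: scaled between DMSO vehicle wells and 0.29 µM artemisinin as full inhibition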
Details: P. falciparum 3D7 in erythrocytes, SYBR Green DNA fluorescence, 72 h; at 28.5 µM (top of the series) unless noted
Procedure, shortened: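 Erythrocytes infected with P. falciparum (0.3% parasitemia, 2.5% hematocrit) incubated with compounds 72 h at 37 C, 5% CO2. Lysis with saponin/Triton buffer containing SYBR Green I, overnight at room temperature in the dark; DNA fluorescence (485/535 nm) normalised to 0.29 uM artemisinin and DMSO.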

SMILES	parasite growth, % of DMSO control
Cc1cccc(-c2[nH]ncc2-c2ccc3ncccc3n2)n1	74.7%
CCN(CC)C(=S)SSC(=S)N(CC)CC	65.9%
Nc1ccc(S(N)(=O)=O)cc1	105%
Nc1nc(Cl)nc2c1ncn2[C@H]1C[C@H](O)[C@@H](CO)O1	102%
C[Se]CCC(N)C(=O)O (stereo unspecified)	99.6% [at 57.5 µM]
CCCc1cc(=O)[nH]c(=S)[nH]1	95.4%
Nc1cccc2c1CN(C1CCC(=O)NC1=O)C2=O (stereo unspecified)	83.6% [at 57.5 µM]
O=C(O)c1cc(=O)c2c(OCC(O)COc3cccc4oc(C(=O)O)cc(=O)c34)cccc2o1	85.2%
Cc1ccc(NC(=O)c2ccc(CN3CCN(C)CC3)cc2)cc1Nc1nccc(-c2cccnc2)n1	6.13%
CS(=O)(=O)OCCCCOS(C)(=O)=O	89.8%
Cc1cccc(C)c1OCC(=O)N[C@@H](Cc1ccccc1)[C@@H](O)C[C@H](Cc1ccccc1)NC(=O)[C@H](C(C)C)N1CCCNC1=O	6.88%
CCOC(=O)C1=C(O)C(=O)N(Cc2ccccc2)C1	74.5%
S=c1nc[nH]c2nc[nH]c12	68.3%
COc1cc(Nc2c(C#N)cnc3cc(OCCCN4CCN(C)CC4)c(OC)cc23)c(Cl)cc1Cl	6.35%
COc1cc(OC)c(C(=O)CCCN2CCCC2)c(OC)c1	90.8%
CCCCC(CC)COC(=O)C(C#N)=C(c1ccccc1)c1ccccc1 (stereo unspecified)	9.47%
CC(C)C[C@H](NC(=O)[C@H](Cc1ccccc1)NC(=O)c1cnccn1)B(O)O	4.91%
Cc1ccc(C)c(OCCCC(C)(C)C(=O)O)c1	5.29%
COC(=O)[C@H](Cc1ccccc1)NC(=O)[C@@H](N)CC(=O)O (H-Asp-Phe-OMe)	88.6%
c1ccc2[nH]c(-c3cscn3)nc2c1	11.2%
N[C@@H](Cc1cc(I)c(Oc2cc(I)c(O)c(I)c2)c(I)c1)C(=O)O	89.8%
NS(=O)(=O)c1cc(C(=O)O)c(NCc2ccco2)cc1Cl	58.2%
COc1cc(C(C)=O)ccc1OCCCN1CCC(c2noc3cc(F)ccc23)CC1	29.6%
CN(C)c1ccc2nc3ccc(=[N+](C)C)cc-3sc2c1	60.1% and 20%
Nc1ncn([C@H]2C[C@H](O)[C@@H](CO)O2)c(=O)n1	98%
CCc1nc(N)nc(N)c1-c1ccc(Cl)cc1	30.2%
CCN(CCO)CCCC(C)Nc1ccnc2cc(Cl)ccc12 (stereo unspecified)	20.1%
